{
  "source": "PubChem BioAssay (Tox21)",
  "note": "Results filed as inconclusive are left out. Calls of active or inactive are those of the source. Calls follow the shape of the dose curve; as a rule, active = well fitted cell-killing curve with a large enough effect in the repeat runs; inconclusive = weak or mixed curves, or effect the other way; inactive = no such curve, though single readings can be large or run the other way. % is scaled to controls: 0 for no effect and ±100 for the full control effect; potency is read from the fitted curve at half-maximal effect.",
  "data": [
    {"assay": "qHTS assay to identify small molecule agonists of the vitamin D receptor (VDR) signaling pathway - cell viability counter screen (AID 743224); also: nearly all actives have a fitted effect of over 50% in size", "settings": "VDR-bla HEK293T viability, CellTiter-Glo luminescence, 16 h; series mostly up to 62.6 µM; activity change, negative = cytotoxicity: at the top concentration", "summary_of_the_method": "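Viability is measured in the same wells as the VDR-bla reporter assay: after 16 h compound treatment and 2 h substrate loading, CellTiter-Glo is added and luminescence read 30 min later.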", "values": [
      {"compound": "C#CCOC(=O)[C@@H](C)Oc1ccc(Oc2ncc(Cl)cc2F)cc1", "activity change, negative = cytotoxicity": "19.9% (inactive)"},
      {"compound": "O=C(O)C(c1ccc(Cl)cc1)c1ccc(Cl)cc1", "activity change, negative = cytotoxicity": "-9.94% (inactive)"},
      {"compound": "CCCCOC(=O)c1ccccc1C(=O)OCC(CC)CCCC", "note": "(stereo unspecified)", "activity change, negative = cytotoxicity": "-0.553% (inactive)"},
      {"compound": "CC(=O)[C@@]1(O)CC[C@H]2[C@@H]3C[C@H](C)C4=CC(=O)CC[C@]4(C)[C@H]3CC[C@@]21C", "activity change, negative = cytotoxicity": "5.35% (inactive)"},
      {"compound": "CC(C)NCC(O)COc1ccc(CC(N)=O)cc1", "note": "(stereo unspecified)", "activity change, negative = cytotoxicity": "-20.5% (inactive)"},
      {"compound": "CCCCCCCCCCCCC(=O)O", "activity change, negative = cytotoxicity": "-8.31% [at 81.1 µM] (inactive)"},
      {"compound": "CCOC(=O)C1=NN(c2ccccc2)C(=O)C1", "activity change, negative = cytotoxicity": "-1.23% (inactive)"},
      {"compound": "c1ccc(CNCc2ccccc2)cc1", "activity change, negative = cytotoxicity": "-3.44% (inactive)"},
      {"compound": "c1ccc(-c2nc[nH]c2-c2ccccc2)cc1", "activity change, negative = cytotoxicity": "-1.41% (inactive)"},
      {"compound": "CCCCOC(O)CC", "note": "(stereo unspecified)", "activity change, negative = cytotoxicity": "-1.98% (inactive)"},
      {"compound": "CC(=O)/C=C/C1C(C)=CCCC1(C)C", "note": "(stereo unspecified)", "activity change, negative = cytotoxicity": "2.97% (inactive)"},
      {"compound": "CC[C@H](C)[C@@H](C(=O)O)n1sc2ccccc2c1=O", "activity change, negative = cytotoxicity": "-12.8% (inactive)"},
      {"compound": "CCOc1nc2cccc(C(=O)O)c2n1Cc1ccc(-c2ccccc2-c2nn[nH]n2)cc1", "activity change, negative = cytotoxicity": "-2.33% (inactive)"},
      {"compound": "O=C1CCCCCO1", "activity change, negative = cytotoxicity": "0.832% [at 81.1 µM] (inactive)"},
      {"compound": "COc1ccc([C@@H]2Sc3ccccc3N(CCN(C)C)C(=O)[C@@H]2OC(C)=O)cc1", "activity change, negative = cytotoxicity": "0.974% (inactive)"},
      {"compound": "CCN(CC)CCc1nc(-c2ccccc2)no1", "activity change, negative = cytotoxicity": "-0.543% (inactive)"},
      {"compound": "O=C(O)/C=C/c1cnc[nH]1", "activity change, negative = cytotoxicity": "-2.37% (inactive)"},
      {"compound": "O=C(O)c1cn(C2CC2)c2cc(Cl)c(F)cc2c1=O", "activity change, negative = cytotoxicity": "18.2% (inactive)"},
      {"compound": "C[C@@H](C1=C(CCN(C)C)Cc2ccccc21)c1ccccn1", "activity change, negative = cytotoxicity": "-7.84% (inactive)"},
      {"compound": "CCOc1ccc2[nH]cc(C(=O)NCc3ccccc3)c(=O)c2n1", "activity change, negative = cytotoxicity": "-5.71% (inactive)"},
      {"compound": "CC(C)=CCCC(C)CC=O", "note": "(stereo unspecified)", "activity change, negative = cytotoxicity": "-0.148% (inactive)"},
      {"compound": "CNS(=O)(=O)Cc1ccc2[nH]cc(CCN(C)C)c2c1", "activity change, negative = cytotoxicity": "3.48% (inactive)"},
      {"compound": "OCCC1CCCCN1", "note": "(stereo unspecified)", "activity change, negative = cytotoxicity": "-4.21% [at 81.1 µM] (inactive)"},
      {"compound": "O=S1(=O)N=C(O)c2ccccc21", "activity change, negative = cytotoxicity": "-0.399% (inactive)"},
      {"compound": "CC(=O)Nc1ccc(/C=N/NC(N)=S)cc1", "activity change, negative = cytotoxicity": "-2.43% (inactive)"},
      {"compound": "CC(C)(C)c1ccc(OCC2CO2)cc1", "note": "(stereo unspecified)", "activity change, negative = cytotoxicity": "1.6% [at 81.1 µM] (inactive)"},
      {"compound": "CC(Cc1cccc(C(F)(F)F)c1)NCCOC(=O)c1ccccc1", "note": "(stereo unspecified)", "Potency": "23.7 µM (active)"},
      {"compound": "Nc1ccc(C(=O)Nc2ccccc2N)cc1", "activity change, negative = cytotoxicity": "0.494% (inactive)"},
      {"compound": "CN(C)CCCNCCCN", "activity change, negative = cytotoxicity": "9.68% (inactive)"},
      {"compound": "CC(C)(C)c1ccc(S)cc1", "activity change, negative = cytotoxicity": "20.8% (inactive)"},
      {"compound": "CCCCCCCCCC(=O)OCC", "activity change, negative = cytotoxicity": "11.2% (inactive)"},
      {"compound": "N#Cc1c(F)cccc1F", "activity change, negative = cytotoxicity": "-1.43% (inactive)"},
      {"compound": "CC(C)(C)C1CCCCC1O", "note": "(stereo unspecified)", "activity change, negative = cytotoxicity": "20.1% (inactive)"},
      {"compound": "CCCCCc1ccc(N)cc1", "activity change, negative = cytotoxicity": "-15.6% (inactive)"},
      {"compound": "O=C=NC1CCC(CC2CCC(N=C=O)CC2)CC1", "note": "(stereo unspecified)", "activity change, negative = cytotoxicity": "-15.3% (inactive)"},
      {"compound": "CCCCCCCCCCCCCCC1CO1", "note": "(stereo unspecified)", "activity change, negative = cytotoxicity": "-2.89% (inactive)"}
    ]}
  ]
}
